Reference: PubChem BioAssay AID686979 (National Center for Advancing Translational Sciences (NCATS), 2013)
The whole screen tested about 420,000 compounds, of which about 50,000 (12%) were called active. Roughly 26% stayed inconclusive and do not appear here. The list comes from a sample in which actives are over-represented; it also holds similar structures and randomly drawn compounds. Unmarked numbers belong to inactive results. The call rests on the fitted dose curve; in most records, active means well fitted inhibition curve with a large enough effect; inconclusive means small, poorly fitted or top-dose-only effect; inactive means flat fitted curve, though single readings scatter.

test: qHTS for Inhibitors of human tyrosyl-DNA phosphodiesterase 1 (TDP1): qHTS in cells in presence of CPT; conditions: chicken DT40 Tdp1-/-;hTDP1 cells + 20 nM CPT, ATP luminescence, 48 h; series mostly up to 46.2 µM; activity change, negative = growth inhibition: at the top concentration; further: nearly all actives have a fitted effect of over 55% in size
Source text: Human tyrosyl-DNA phosphodiesterase 1 (TDP1) is a novel repair gene, and we propose to use it as a new target for anticancer drug development. TDP1 is not an essential protein, but under treatment with topoisomerase I poison (camptothecin: CPT), TDP1 works as a critical factor for cell survival. To directly identify novel TDP1 inhibitors active in a cellular environment, we have knocked-out the Tdp1 gene in chicken DT40 cells (Tdp1-/-) and generated a complemented counterpart cells that contains a stable transfection of the human TDP1 gene (Tdp1-/-;hTDP1 cells). For the primary screen, Tdp1-/-;hTDP1 cells will be exposed to small molecules in the presence or absence of CPT, and their growth kinetics will be evaluated after 48 hours by measuring ATP activity. […] The hit compounds will then be evaluated in the presence or absence of CPT using Tdp1-/- cells. […] In tertiary assays, biochemical gel-based assays will be used to assess whether the hit compounds specifically target TDP1. To this end, we have screened this cell line against the MLSMR in two primary screens. In one screen we add CPT and in the other we screen in the absence of CPT; this AID represents the screen where CPT was present. NIH Chemical Genomics Center [NCGC] NIH Molecular Libraries Probe Centers Network [MLPCN] MLPCN Grant: MH095538 Assay Submitter (PI): Yves Pommier, NCI
DT40-hTDP1 cells with 20 nM Camptothecin (add 20 microL of 1 mM CPT stock in 1 L of cell culture medium) were dispensed at 400 cells/5microL/well in tissue culture treated 1536-well white wall/solid bottom assay plates (Greiner Bio-One North America, NC, U.S.A.) using a Multidrop Combi 8 channel dispenser (Thermo Fisher, Waltham, MA, USA). 23 nL compounds and controls were transferred using the pin tool (Kalypsys, San Diego, CA, USA) to the assay plates. The assay plates were then incubated at 37 masculineC for a minimum 48 hr. Three microL of Cell Titer Glo solution was added to the plates and incubated at RT in dark for 30 min. Luminescence was read using ViewLux (Perkin Elmer) with 1 sec exposure slow speed, high gain and 2x binning.
On the % scale 0 is the no-effect control and ±100 the full control effect; potency means the concentration at half of the fitted maximal effect.

Compound	activity change, negative = growth inhibition	Potency
O=C(Oc1cccnc1)c1cc2ccccc2oc1=O	-3.36%	–
N#Cc1ccc(-c2ccc3nccn3c2)cc1	7.78%	–
Cc1cc(NC(=O)c2cc3ccccc3o2)no1	3.53%	–
CC1(C(=O)NCCc2c[nH]c3ccccc23)C=CC2(CCCCC2)N1C(=O)c1ccccc1 (configuration not stated)	–	18.4 µM (active)
CCCc1cc(C(=O)Nc2ccc(C(=O)OC)cc2)cs1	-16.7%	–
OC(COc1ccccc1)CN1CCN(c2cccc(Cl)c2)CC1 (configuration not stated)	-8.22%	–
COc1ccc(/C=N/Nc2ccccc2C(=O)O)cc1	-1.82%	–
CCCCC(O)C1=C[N+](=O)CC=C1 (configuration not stated)	2.01%	–
Cc1ccc(OCC(=O)NCCCNC(=O)c2cccnc2)cc1C	-10.9%	–
C[C@@H]1CN([C@@H](C)CO)C(=O)c2cc(NS(C)(=O)=O)ccc2O[C@@H](C)CCCCO[C@H]1CN(C)C(=O)Nc1ccc2c(c1)OCO2	-18.7%	–
COc1ccccc1/C=N/Nc1nc(C)c(C(C)=O)s1	-19.1%	–
Cc1ccc(C(=O)N2CCc3cc(CNC(=O)c4ccc(Br)cc4)ccc32)cc1	-84.3%	–
CCCN(CC(=O)Nc1ccccc1C)C(=O)c1ccc(OCC(=O)N2CCOCC2)c(OCC)c1	-11.1%	–
CCS(=O)(=O)c1ccc(C(=O)NC)c(Cl)c1Cl	1.89%	–
CC(C)(C)[C@H]1C=C(C(=O)NCc2ccccc2)O[C@@H](OCc2ccc(CO)cc2)C1	–	18.4 µM (active)
Cc1cccc(N(CC(=O)Nc2ccc(-c3nc4ccc(C)cc4s3)cc2)S(C)(=O)=O)c1	–	13 µM (active)
Cc1occc1C(=O)Nc1cccc(S(=O)(=O)N2CCOCC2)c1	-9.7%	–
O=[N+]([O-])c1ccc(CN2CC(N3CCC(c4ccccc4)CC3)CS2(=O)=O)cc1 (configuration not stated)	–	18.4 µM (active)
Cc1cc(NC(=O)CSc2ncc(C(=O)Nc3ccc(Cl)cc3)c(=O)n2C)no1	3.91%	–
O=C(COC(=O)CNC(=O)c1ccco1)Nc1ccc(F)cc1	4.84%	–
CCN(CC)C(=O)CS(=O)CC(=O)Nc1cc(OCCOC)c(Cl)cc1Cl (configuration not stated)	-0.33%	–
CCOC(=O)N1CCN(C(=O)c2ccc3nc4cc(Cl)ccc4c(=O)n3c2)CC1	-27.5%	–
CC(=O)N1CCc2ccc(N)cc21	5.64%	–
S=c1[nH]c(-c2cccs2)cn1-c1ccccc1	-5.38%	–
COc1ccc(NC(=S)NC2CCS(=O)(=O)C2)cc1 (configuration not stated)	1.76%	–
Cc1ccccc1S(=O)(=O)N1[C@@H](c2cccc(Cl)c2)C(C(=O)O)=CC[C@H]1c1ccc(Cl)cc1	-0.808%	–

Compound	activity change, negative = growth inhibition	Potency
CC1(C)C[C@H]2C3=CCC4[C@@]5(C)CC[C@H](O)[C@](C)(CO)C5CC[C@@]4(C)[C@]3(C)C[C@@H](O)[C@@]2(CO)[C@@H](O)[C@@H]1O (some centres not stated)	-6.68%	–
COc1cccc(Cn2c(=O)c(-c3ccccc3)nc3cnc(OC)nc32)c1	11.2%	–
Cc1cc(NC(=O)CS(=O)(=O)c2cn(C)c3ccccc23)no1	-8.42%	–
CC(=O)Nc1ccc(Nc2ncnc3c2nnn3Cc2ccccc2Cl)cc1	17.7%	–
Cc1ccc(CN2CCN(Cc3ccc4ncccc4c3)CC2CCO)cc1 (configuration not stated)	-7.54%	–
CSc1ccc(/C=N\NC(=O)CC(=O)NC(C)C)cc1	-1.78%	–
COc1ccc2c(c1OC)C(=O)OC2c1c(O)nc(SC)n(-c2ccccc2)c1=O (configuration not stated)	0.164%	–
Cc1ccc(-c2ccc(C3=CC(=O)CC(C)(C)C3=O)cc2)cc1	–	0.184 µM (active)
O=C(COC(=O)c1ccco1)Nc1ccc(Cl)cn1	-20.4%	–
CCCCN(CC)C(=O)c1c[nH]c2ccc(S(=O)(=O)Nc3cccc(OC)c3)cc2c1=O	-16%	–
CC(=O)C1=C(O)C(=O)N(c2ccc(Br)cc2)C1c1ccc([N+](=O)[O-])cc1 (configuration not stated)	23.1%	–
COc1cc(Br)cc2cc(S(=O)(=O)c3ccccc3)c(=O)oc12	-17.1%	–
CC(=O)Nc1ccc(S(=O)(=O)N2CCC(NC(=O)c3ccccc3)CC2)cc1	-4.74%	–
Cc1nc(C(F)(F)F)ccc1C(=O)N1CCC1(C)C(=O)NS(=O)(=O)c1ccccc1Cl (configuration not stated)	-5.55%	–
O=c1[nH]c2cccnc2n1-c1ccc([N+](=O)[O-])cc1	-6.6%	–
COCc1cc(C)n(CC(=O)NCC2CCCO2)c(=O)c1C#N (configuration not stated)	-0.925%	–
O=S1(=O)CCOC[C@H](CC2CCCCC2)N1Cc1ccc(F)cc1	–	2.51 µM (active)
Nc1cccc(OCCCCCOc2cccc(N)c2)c1	-17.9%	–
O=C(Nc1ccc(C2CC2(Cl)Cl)cc1)c1cccc([N+](=O)[O-])c1 (configuration not stated)	–	23.1 µM (active)
Cc1nnc(SCC(=O)N/N=C/c2cn(-c3ccccc3)nc2-c2ccc(F)cc2)n1-c1ccccc1	–	inactive
Cc1ccc(C2CC(c3cccc(C)c3)n3nc(N)nc3N2)cc1 (configuration not stated)	-24.1%	–
O=C1Nc2cc(Cl)c(Cl)cc2N(O)N1c1cc(Cl)cc(Cl)c1	–	inactive
CCOc1ccc(CNC(=O)c2ccc3nc(CC)c(CC)nc3c2)cc1OC	-29.6%	–
O=C(CCNC(=O)c1ccc(Br)cc1)NCCCc1ccccc1	-23.6%	–
CN1CCC(N(C)C(=O)c2ccc(Cl)c(S(=O)(=O)Nc3ccc(Cl)cc3)c2)CC1	-15%	–
S=C(NCc1ccc2c(c1)OCO2)NCc1ccco1	3.98%	–
